Values joined by “and” are separate entries in the source; they are usually repeats but may differ in a detail not shown here. Equal values may be shown once. Entries with a potency or affinity are not part of this list.
Assays:
Klebsiella pneumoniae = settings: Concentration 32 ug.mL-1, ASSAY_TEST Inhibition of Bacterial Growth, detection method Absorption (OD600), MEDIA CAMHB, plate type 384well, NBS, CORNING #3640, time 18 hr
Candida albicans = settings: 32 ug/mL
Cryptococcus neoformans = settings: Concentration 32 ug.mL-1, ASSAY_TEST Inhibition of Fungal Growth, detection method Resazurin, Absorption (OD600-OD570), plate type 384well, NBS, CORNING #3640

## N#CC1=C(Cl)Oc2c(ccc3ccccc23)C1c1ccccc1[N+](=O)[O-] (configuration not stated)
Klebsiella pneumoniae
  Inhibition: 5.03%
Candida albicans
  Inhibition: 3.33%
Cryptococcus neoformans
  Inhibition: -51.56%

## COc1ccc2cc(C3C4=C(CC(C)(C)CC4=O)Oc4nc5c(c(N)c43)CCCC5)c(Cl)nc2c1 (configuration not stated)
Klebsiella pneumoniae
  Inhibition: 5.45%
Candida albicans
  Inhibition: 7.25%
Cryptococcus neoformans
  Inhibition: -9.09%

## O=C(O)c1cc2ccccc2[nH]1 [INDOLE-2-CARBOXYLIC ACID]
Klebsiella pneumoniae
  Inhibition: 1.67%
Candida albicans
  Inhibition: 26.2%
Cryptococcus neoformans
  Inhibition: -9.27%

## N#Cc1cc(C#N)c(NC2CCN(Cc3ccccc3)CC2)nc1N
Klebsiella pneumoniae; 32 ug/mL
  Inhibition: 9.31% and 4.29%
Candida albicans
  Inhibition: 1.61% and 2.76%
Cryptococcus neoformans; 32 ug/mL
  Inhibition: -42.03% and -48.76%

Reference: ChEMBL document CHEMBL4513135, “CO-ADD screening of IQOG CSIS (Spain) compounds”
